Legend:
Experiment in all cases: log2 ratio of Biotin-Ahx-Ub-VS probe labelling (fragment/DMSO); higher = less target engagement (more negative = stronger competition), active = hit call of the paper (q ≤ 0.05, log2 ratio ≤ -1)
Details in all cases: compound concentration: 200 uM; treatment time: 3 h
ALG13 = biological target: T1, ALG13 (UniProt Q9NP73)
T1 sequence (whole entry): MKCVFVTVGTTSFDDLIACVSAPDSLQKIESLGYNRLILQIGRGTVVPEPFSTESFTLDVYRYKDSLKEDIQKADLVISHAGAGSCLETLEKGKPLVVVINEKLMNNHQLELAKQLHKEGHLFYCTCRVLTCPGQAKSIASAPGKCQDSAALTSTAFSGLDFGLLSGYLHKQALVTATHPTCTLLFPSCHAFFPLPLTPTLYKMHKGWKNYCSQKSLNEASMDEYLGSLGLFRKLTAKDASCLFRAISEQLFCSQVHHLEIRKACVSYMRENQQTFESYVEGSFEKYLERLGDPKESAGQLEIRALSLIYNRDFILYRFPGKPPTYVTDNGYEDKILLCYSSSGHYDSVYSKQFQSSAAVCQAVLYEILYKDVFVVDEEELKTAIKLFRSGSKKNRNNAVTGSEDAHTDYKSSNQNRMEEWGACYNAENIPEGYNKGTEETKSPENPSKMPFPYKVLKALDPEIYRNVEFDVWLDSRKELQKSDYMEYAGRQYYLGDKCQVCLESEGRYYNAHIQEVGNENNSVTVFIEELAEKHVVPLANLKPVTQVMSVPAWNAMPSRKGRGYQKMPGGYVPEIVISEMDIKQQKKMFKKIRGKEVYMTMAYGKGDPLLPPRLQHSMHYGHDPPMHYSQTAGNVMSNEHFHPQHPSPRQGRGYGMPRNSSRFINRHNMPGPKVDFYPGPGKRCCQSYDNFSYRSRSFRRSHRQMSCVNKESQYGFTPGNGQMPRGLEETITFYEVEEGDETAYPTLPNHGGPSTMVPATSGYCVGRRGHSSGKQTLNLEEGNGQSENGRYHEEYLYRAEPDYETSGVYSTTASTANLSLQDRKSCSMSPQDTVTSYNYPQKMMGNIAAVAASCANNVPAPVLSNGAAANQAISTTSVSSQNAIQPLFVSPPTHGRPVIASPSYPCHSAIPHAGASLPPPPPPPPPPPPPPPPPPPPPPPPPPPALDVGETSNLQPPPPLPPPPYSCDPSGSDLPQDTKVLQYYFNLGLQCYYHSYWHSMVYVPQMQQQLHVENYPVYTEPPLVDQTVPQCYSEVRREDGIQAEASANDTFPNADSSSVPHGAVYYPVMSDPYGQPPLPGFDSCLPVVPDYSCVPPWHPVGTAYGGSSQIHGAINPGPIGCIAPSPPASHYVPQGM
Method in brief: (§1)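 Each value is an average log2 ratio of fragment to vehicle, tested by unpaired t-test. The underlying Spectronaut label-free quantities were global-median-normalised, and only proteins with ≥2 unique peptides were included. Triplicate HEK293T lysate samples (495 µg) were exposed to fragment at 200 µM or vehicle for 3 h, then to Biotin-Ahx-Ub-VS at 0.5 µM final for 1 h, before NeutrAvidin enrichment of labelled DUBs, LysC and trypsin digestion, and diaPASEF LC-MS/MS.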

ATXN3 = ATXN3 (UniProt P54252)
Sequence of ATXN3 (P54252 whole entry): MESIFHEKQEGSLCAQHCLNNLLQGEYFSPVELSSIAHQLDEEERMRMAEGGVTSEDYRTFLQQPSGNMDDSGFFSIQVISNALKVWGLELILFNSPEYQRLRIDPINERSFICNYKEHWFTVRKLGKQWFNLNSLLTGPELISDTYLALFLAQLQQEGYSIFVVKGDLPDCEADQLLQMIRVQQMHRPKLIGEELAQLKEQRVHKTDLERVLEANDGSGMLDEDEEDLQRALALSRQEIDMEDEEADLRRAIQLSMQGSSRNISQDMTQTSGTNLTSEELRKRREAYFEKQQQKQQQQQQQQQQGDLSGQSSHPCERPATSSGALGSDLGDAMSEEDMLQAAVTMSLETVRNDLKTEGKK
Method in brief: as §1

BAP1 = biological target: T2, BAP1 (UniProt Q92560)
T2 sequence (whole entry): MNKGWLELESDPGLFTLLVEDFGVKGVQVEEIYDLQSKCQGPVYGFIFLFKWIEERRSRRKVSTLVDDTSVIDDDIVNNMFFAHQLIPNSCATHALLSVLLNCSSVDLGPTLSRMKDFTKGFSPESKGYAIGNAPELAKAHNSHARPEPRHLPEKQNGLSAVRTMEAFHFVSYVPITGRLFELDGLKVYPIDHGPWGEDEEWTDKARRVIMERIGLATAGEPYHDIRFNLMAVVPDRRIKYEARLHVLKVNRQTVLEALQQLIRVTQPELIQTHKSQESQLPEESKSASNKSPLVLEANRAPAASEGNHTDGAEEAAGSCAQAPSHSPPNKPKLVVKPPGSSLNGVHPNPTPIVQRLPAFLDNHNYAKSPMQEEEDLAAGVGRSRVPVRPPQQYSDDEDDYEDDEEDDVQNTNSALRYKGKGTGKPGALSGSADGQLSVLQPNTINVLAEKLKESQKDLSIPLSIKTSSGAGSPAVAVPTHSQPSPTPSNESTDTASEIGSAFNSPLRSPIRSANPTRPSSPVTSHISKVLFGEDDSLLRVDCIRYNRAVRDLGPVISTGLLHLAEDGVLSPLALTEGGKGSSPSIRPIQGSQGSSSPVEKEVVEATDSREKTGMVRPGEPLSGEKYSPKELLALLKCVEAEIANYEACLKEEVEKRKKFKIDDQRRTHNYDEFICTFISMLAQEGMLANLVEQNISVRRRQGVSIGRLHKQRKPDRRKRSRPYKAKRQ
Method in brief: as §1

EIF3F = EIF3F (UniProt O00303)
Sequence of EIF3F (O00303 whole entry): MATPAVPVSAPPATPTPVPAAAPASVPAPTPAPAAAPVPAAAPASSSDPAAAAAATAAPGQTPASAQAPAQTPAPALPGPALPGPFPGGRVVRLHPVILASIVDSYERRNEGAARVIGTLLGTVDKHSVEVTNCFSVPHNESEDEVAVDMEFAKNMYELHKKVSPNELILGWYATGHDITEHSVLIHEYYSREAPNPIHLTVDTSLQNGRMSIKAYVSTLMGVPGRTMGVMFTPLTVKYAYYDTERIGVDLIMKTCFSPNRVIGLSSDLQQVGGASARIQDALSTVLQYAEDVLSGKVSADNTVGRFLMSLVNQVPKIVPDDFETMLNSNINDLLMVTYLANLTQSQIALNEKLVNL
Method in brief: as §1

EIF3H = EIF3H (UniProt O15372)
Sequence of EIF3H (O15372 whole entry): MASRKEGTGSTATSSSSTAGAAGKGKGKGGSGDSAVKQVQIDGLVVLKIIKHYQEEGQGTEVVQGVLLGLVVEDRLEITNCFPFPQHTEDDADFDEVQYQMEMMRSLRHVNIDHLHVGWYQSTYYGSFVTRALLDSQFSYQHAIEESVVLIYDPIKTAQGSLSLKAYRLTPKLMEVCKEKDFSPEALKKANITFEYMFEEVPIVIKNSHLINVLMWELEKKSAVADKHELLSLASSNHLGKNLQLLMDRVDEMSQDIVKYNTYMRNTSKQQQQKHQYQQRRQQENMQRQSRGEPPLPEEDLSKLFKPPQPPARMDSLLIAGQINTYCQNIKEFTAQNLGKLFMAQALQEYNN
Method in brief: as §1

FAM105A = biological target: T3, FAM105A (UniProt Q9NUU6)
T3 sequence (whole entry): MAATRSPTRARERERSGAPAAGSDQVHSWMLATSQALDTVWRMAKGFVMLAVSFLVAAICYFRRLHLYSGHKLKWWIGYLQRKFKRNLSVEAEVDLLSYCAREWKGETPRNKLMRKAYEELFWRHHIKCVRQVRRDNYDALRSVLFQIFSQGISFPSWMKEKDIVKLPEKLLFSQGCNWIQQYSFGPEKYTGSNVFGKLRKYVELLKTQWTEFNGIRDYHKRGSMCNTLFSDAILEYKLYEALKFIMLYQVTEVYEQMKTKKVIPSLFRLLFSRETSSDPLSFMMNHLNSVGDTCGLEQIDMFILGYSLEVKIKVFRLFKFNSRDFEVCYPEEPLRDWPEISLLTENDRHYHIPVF
Method in brief: as §1

OTUB1 = OTUB1 (UniProt Q96FW1)
Sequence of OTUB1 (Q96FW1 whole entry): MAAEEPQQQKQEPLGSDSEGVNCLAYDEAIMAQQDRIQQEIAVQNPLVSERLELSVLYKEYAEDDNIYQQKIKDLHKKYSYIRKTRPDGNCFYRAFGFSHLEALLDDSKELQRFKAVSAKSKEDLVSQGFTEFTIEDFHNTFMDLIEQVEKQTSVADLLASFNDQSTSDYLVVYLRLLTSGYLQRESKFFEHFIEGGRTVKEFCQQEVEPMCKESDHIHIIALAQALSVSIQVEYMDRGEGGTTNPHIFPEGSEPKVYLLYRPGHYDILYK
Method in brief: as §1

OTUD4 = biological target: T4, OTUD4 (UniProt Q01804)
T4 sequence (whole entry): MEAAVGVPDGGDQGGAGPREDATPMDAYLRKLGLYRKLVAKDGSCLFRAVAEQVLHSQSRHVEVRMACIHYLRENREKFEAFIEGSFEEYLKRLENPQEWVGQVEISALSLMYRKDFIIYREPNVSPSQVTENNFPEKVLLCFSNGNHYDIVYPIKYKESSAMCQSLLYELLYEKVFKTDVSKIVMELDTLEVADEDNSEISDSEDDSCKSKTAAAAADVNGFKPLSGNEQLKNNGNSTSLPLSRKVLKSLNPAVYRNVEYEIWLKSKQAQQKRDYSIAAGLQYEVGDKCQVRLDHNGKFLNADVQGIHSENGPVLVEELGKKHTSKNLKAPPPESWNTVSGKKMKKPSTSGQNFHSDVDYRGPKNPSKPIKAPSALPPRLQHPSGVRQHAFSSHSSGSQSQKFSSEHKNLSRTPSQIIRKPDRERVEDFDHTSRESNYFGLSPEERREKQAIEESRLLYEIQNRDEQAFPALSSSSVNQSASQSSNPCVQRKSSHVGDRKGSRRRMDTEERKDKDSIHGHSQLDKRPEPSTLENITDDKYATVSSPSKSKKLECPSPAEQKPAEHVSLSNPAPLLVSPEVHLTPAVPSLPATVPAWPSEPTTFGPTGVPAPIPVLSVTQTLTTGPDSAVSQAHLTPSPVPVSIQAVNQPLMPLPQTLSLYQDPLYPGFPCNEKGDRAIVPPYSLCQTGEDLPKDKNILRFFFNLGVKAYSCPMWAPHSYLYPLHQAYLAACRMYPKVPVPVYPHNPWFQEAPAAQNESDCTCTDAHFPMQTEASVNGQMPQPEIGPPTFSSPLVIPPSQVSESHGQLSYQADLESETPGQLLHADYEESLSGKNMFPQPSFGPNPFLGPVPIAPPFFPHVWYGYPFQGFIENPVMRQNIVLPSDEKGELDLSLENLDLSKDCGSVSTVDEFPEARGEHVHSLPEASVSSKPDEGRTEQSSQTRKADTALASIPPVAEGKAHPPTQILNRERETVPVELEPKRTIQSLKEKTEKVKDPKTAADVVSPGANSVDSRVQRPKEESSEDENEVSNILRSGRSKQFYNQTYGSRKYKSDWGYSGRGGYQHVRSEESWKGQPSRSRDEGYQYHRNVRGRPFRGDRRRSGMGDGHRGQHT
Method in brief: as §1

OTUD5 = biological target: T5, OTUD5 (UniProt Q96G74)
T5 sequence (whole entry): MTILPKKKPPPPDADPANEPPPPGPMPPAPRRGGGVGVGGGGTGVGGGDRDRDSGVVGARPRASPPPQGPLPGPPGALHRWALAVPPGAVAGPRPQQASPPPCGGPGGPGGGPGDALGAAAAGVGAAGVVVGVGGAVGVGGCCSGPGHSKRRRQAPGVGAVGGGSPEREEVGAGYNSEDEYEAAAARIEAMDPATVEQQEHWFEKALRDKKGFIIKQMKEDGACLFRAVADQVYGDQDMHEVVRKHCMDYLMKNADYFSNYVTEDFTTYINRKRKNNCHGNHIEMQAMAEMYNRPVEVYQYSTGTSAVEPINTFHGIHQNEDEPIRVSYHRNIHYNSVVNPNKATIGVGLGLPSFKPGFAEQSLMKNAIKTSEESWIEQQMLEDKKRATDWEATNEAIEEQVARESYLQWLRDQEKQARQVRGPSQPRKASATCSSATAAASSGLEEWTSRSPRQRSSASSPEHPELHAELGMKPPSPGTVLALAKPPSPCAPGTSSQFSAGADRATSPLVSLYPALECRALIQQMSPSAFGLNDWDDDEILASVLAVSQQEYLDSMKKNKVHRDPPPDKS
Method in brief: as §1

Measured: log2 ratio of Biotin-Ahx-Ub-VS probe labelling

O=C(CCl)N[C@H]1CC[C@@H](CO)CC1
active: BAP1 -1.34
inactive: ALG13 0.27 | ATXN3 -0.868 | EIF3F -0.486 | EIF3H 0.0529 | FAM105A -0.00946 | OTUB1 -0.626 | OTUD4 -0.852 | OTUD5 -0.686

Reference: the supplement of paper PMC11732987, “Enantioselective OTUD7B fragment discovery through chemoproteomics screening and high-throughput optimisation” (Communications Chemistry, 2025)
